{
  "source": "PubChem BioAssay (NCATS)",
  "note": "Inconclusive results are not listed. Entries that show only a call come without a potency. The source made the active and inactive calls. Calls come from the whole dose curve; as a rule, active = well fitted inhibition curve with a large enough effect; inconclusive = small, poorly fitted or top-dose-only effect; inactive = flat fitted curve, though single readings scatter. Where a SMILES comes first, the peptide text is derived from it. Bridges are numbered along the chain shown (N, C = ends). [ ]: non-standard residue; d: D form. The star is where a group is joined. X1 = CC[C@@H](C)[C@@H](N)C1=N[C@H](C(=O)*)CS1; d(aIle) = CC[C@H](C)[C@@H](N)C(=O)O; dOrn = NCCC[C@@H](N)C(=O)O",
  "data": [
    {"target": "Voltage-gated inwardly rectifying potassium channel KCNH2 (Homo sapiens) (UniProt Q12809)", "sequence (Q12809 whole entry, looked up)": "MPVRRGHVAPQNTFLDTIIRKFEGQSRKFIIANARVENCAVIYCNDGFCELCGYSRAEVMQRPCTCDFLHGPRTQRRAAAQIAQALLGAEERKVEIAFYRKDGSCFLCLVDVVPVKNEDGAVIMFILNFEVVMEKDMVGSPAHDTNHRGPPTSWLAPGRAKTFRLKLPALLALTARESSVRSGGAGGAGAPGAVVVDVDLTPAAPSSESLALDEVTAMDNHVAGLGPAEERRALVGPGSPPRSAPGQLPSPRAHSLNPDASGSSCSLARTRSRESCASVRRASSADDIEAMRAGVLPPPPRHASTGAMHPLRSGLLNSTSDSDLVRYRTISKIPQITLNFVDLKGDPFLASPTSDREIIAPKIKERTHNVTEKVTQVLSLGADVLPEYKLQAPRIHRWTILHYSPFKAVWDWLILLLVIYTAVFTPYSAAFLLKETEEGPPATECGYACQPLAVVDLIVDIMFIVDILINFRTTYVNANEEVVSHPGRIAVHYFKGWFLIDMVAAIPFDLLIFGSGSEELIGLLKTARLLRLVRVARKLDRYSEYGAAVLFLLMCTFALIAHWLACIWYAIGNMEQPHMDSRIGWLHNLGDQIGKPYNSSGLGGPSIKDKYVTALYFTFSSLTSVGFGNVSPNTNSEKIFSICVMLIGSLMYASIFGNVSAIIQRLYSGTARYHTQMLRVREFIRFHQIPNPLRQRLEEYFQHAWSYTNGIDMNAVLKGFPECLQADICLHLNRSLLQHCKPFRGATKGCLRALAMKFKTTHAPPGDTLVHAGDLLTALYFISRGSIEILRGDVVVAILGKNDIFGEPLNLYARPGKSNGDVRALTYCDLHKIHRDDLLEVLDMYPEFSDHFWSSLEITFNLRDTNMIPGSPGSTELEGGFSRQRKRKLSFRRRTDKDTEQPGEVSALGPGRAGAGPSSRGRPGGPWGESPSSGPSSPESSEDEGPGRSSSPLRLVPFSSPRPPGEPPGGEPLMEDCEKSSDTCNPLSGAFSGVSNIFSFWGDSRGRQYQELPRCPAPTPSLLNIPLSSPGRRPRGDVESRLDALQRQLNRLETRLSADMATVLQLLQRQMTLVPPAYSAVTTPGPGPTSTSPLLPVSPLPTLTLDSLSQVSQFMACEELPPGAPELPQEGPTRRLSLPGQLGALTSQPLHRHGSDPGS", "test": "qHTS Assay for Small Molecule Inhibitors of the Human hERG Channel Activity (AID 588834);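 note: lower thallium flux fluorescence means stronger hERG block; nearly all actives have a fitted effect of over 50% in size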; note: potency is the fitted concentration of half-maximal effect", "settings": "U2OS BacMam hERG, FluxOR thallium flux fluorescence; series mostly up to 46.1 µM", "outline": "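Cells were infected with hERG-BacMam virus for 4 hrs at room temperature, grown overnight, then seeded at 2000/well. After dye loading and roughly 10 min compound treatment, thallium influx was triggered and fluorescence recorded.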", "values": [
      {"compound": "O=C1CC[C@@H](C(=O)N[C@H]2C[C@@H]2c2ccccc2)N1", "Potency": "inactive"},
      {"compound": "CC[C@@H](C)[C@@H](N)C1=N[C@H](C(=O)N[C@@H](CC(C)C)C(=O)N[C@@H](CCC(=O)O)C(=O)N[C@@H](C(=O)N[C@@H]2CCCCNC(=O)[C@@H](CC(N)=O)NC(=O)[C@@H](CC(=O)O)NC(=O)[C@@H](Cc3cnc[nH]3)NC(=O)[C@@H](Cc3ccccc3)NC(=O)[C@@H]([C@H](C)CC)NC(=O)[C@@H](CCCN)NC2=O)[C@@H](C)CC)CS1", "note": "(X1-LE[d(aIle)][dK][dOrn][dI][dF][dH][dD][dN]; lactam 4-C)", "Potency": "inactive"},
      {"compound": "O=C(O)c1cc(O)c2c(c1)[C@H]([C@H]1c3cc(C(=O)O)cc(O)c3C(=O)c3c(O[C@@H]4O[C@H](CO)[C@@H](O)[C@H](O)[C@H]4O)cccc31)c1cccc(O[C@@H]3O[C@H](CO)[C@@H](O)[C@H](O)[C@H]3O)c1C2=O", "Potency": "inactive"},
      {"compound": "COc1ccc(C(=O)/C(Br)=C\\C(=O)O)cc1", "Potency": "inactive"},
      {"compound": "CCCCCCCCCCCC(=O)OC[C@@H](O)C1OC[C@H](O)[C@H]1O", "note": "(stereo partly specified)", "Potency": "inactive"},
      {"compound": "CC(C)N1CCN(c2ccc(OC[C@H]3CO[C@](Cn4cncn4)(c4ccc(Cl)cc4Cl)O3)cc2)CC1", "Potency": "8.91 µM (active)"},
      {"compound": "Nc1nc(/C(=C/CC(=O)O)C(=O)N[C@@H]2C(=O)N3C(C(=O)O)=CCS[C@H]23)cs1", "Potency": "inactive"},
      {"compound": "Nc1nc2c(c(=O)[nH]1)N(C=O)C(CNc1ccc(C(=O)N[C@@H](CCC(=O)O)C(=O)O)cc1)CN2", "note": "(stereo partly specified)", "Potency": "inactive"},
      {"compound": "CCc1cn([C@H]2C[C@H](O)[C@@H](CO)O2)c(=O)[nH]c1=O", "Potency": "inactive"},
      {"compound": "O=C1C2CC3CC1CC(O)(C3)C2", "Potency": "inactive"},
      {"compound": "CN[C@@H]1[C@H](O[C@H]2[C@H](O[C@H]3[C@H](O)[C@@H](O)[C@H](N=C(N)N)[C@@H](O)[C@@H]3N=C(N)N)O[C@@H](C)[C@]2(O)CO)O[C@@H](CO)[C@H](O)[C@H]1O", "Potency": "inactive"}
    ]}
  ]
}
